Here are results for 15 compounds from PubChem BioAssay.

Test [1] concerns TRPC4 beta (transient receptor potential cation channel C4), mouse. The test can be described thus: TRPC4 cation channel opening, retest – cell-based, Fluo4 calcium, HEK293 TRPC4beta/mu-opioid, duplicates, 10 µM, confirmation (AID 2426;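 active means fluorescence ratio normalized to control raised more than 50% in primary screen plus both repeat runs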;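 on activation: percent rise of integrated ratio over buffer wells lacking compound which define 0%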). As to conditions: Fluo4 calcium fluorescence, at 10 µM; stronger effect = higher value.
Test [2] concerns transient receptor potential cation channel C4 beta (TRPC4), mouse. The test can be described thus: TRPC4 cation channel opening, second retest – cell-based, second round, Fluo4, HEK293 TRPC4beta/mu-opioid, 1 µM, confirmation (AID 2461).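 On activation: 0% = wells without test compound as baseline of integrated fluorescence ratio.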 As to conditions: Fluo4 calcium fluorescence, at 1 µM; stronger effect = higher value.
The test system of test [3] is TRPC4 (transient receptor potential cation channel C4 beta), mouse. The test can be described thus: potentiation of DAMGO EC20 TRPC4 response – cell-based, second round, Fluo-4, HEK293 TRPC4beta/mu-opioid, 1 µM, confirmation (AID 2554;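 active means primary screen hit whose fluorescence ratio, in both repeats, exceeds the weak agonist control mean by 3 SD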). As to conditions: DAMGO EC20, Fluo-4 calcium flux, at 1 µM; stronger effect = higher value.
The test system of test [4] is TRPC4 beta (transient receptor potential cation channel C4), mouse. The test can be described thus: potentiation of DAMGO EC20 TRPC4 response – cell-based, Fluo-4, HEK293 TRPC4beta/mu-opioid, confirmation (AID 2555;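 active means primary screen hit whose calcium fluorescence ratio, in both repeats, exceeds the weak agonist control mean by 3 SD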). As to conditions: DAMGO EC20, Fluo-4 calcium flux, at 10 µM; stronger effect = higher value.
The target of test [5] is Short transient receptor potential channel 4 (Mus musculus) (UniProt Q9QUQ5). Kind of test: blockers of DAMGO-evoked TRPC4 calcium flux – cell-based, Fluo4, HEK293 TRPC4beta/mu-opioid, confirmation (AID 2636;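 active means calcium signal cut by more than 3 SD below the full-agonist control yet still positive, in both repeats and the earlier primary screen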). As to conditions: at 10 µM; stronger effect = higher value.
For test [6] the target is unchanged. The test can be described thus: blockers of DAMGO-evoked TRPC4 calcium flux – cell-based, second round, Fluo4, HEK293 TRPC4beta/mu-opioid, 1 µM, confirmation (AID 2637;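 active means calcium signal ratio cut to more than 3 SD under the fully stimulated control mean yet still positive, in both repeats and the primary screen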). As to conditions: at 1 µM; stronger effect = higher value.
For test [7] the target is unchanged. The test can be described thus: potentiation of DAMGO-evoked TRPC4 calcium signal – cell-based, HEK293 TRPC4/mu-opioid, Fluo-4 calcium, EC20 DAMGO, dose response (AID 434941;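 active means earlier screen potentiator hit that boosts the TRPC4 ion channel at some dose, with a dose response; inactive means no potentiation, no dose response, or not a prior hit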;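 further: calcium entry triggered by an EC20 dose of DAMGO at the co-expressed mu-opioid receptor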).
The target is the same in test [8]. Kind of test: block of DAMGO-driven TRPC4 calcium entry – cell-based, HEK293 TRPC4/mu-opioid, Fluo-4 calcium, dose response (AID 434942;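 active means primary screen inhibitor hit that blocks the TRPC4 channel at some tested dose, yielding a dose curve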).
Test [9] addresses Short transient receptor potential channel 6 (Mus musculus) (UniProt Q61143). The test can be described thus: TRPC6 blockade by TRPC4 inhibitor hits – cell-based, HEK293, membrane potential dye, duplicate, selectivity assay for TRPC4 inhibitor project, confirmation (AID 434948;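 active means active in primary screen and both duplicates, each dropping signal beyond three positive-control SD with fluorescence still positive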). As to conditions: HEK293 TRPC6, membrane potential dye fluorescence, at 10 µM, stimulated with maximal-effect acetylcholine; stronger effect = higher value.

Test [10] shares this target. Kind of test: TRPC6 opening by TRPC4 activator hits – cell-based, HEK293, membrane potential dye, duplicate, selectivity assay for TRPC4 activator project, confirmation (AID 434950;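 active means membrane potential signal rise above negative control mean plus 3 SD in both duplicates, also active in the earlier TRPC4 screen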;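 on activation: 0% = buffer only wells and 100% = acetylcholine maximal-effect wells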). As to conditions: HEK293 TRPC6, membrane potential fluorescence, at 10 µM; activation: stronger effect = higher value; outcome: activation.
Test [11] shares this target. The test can be described thus: positive modulators of mouse TRPC6 channel – HEK293 cells, membrane potential dye, duplicate, selectivity assay for TRPC4 potentiator project, confirmation (AID 434952;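 active means compound raising the membrane signal above positive-control mean plus 3 SD in both repeats, and a primary screen hit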). As to conditions: HEK293 TRPC6, membrane potential dye fluorescence, at 10 µM, maximal acetylcholine added after compound; stronger effect = higher value.
For test [12], the target named is Short transient receptor potential channel 4 (Mus musculus) (UniProt Q9QUQ5). The test can be described thus: calcium flux activators in TRPC4/5HT1a cells, counter-screen for TRPC4 activator project, cell-based, second counter screen, HEK293 TRPC4/5HT1a, Fluo-4 (AID 434977;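 active means calcium signal rise above buffer-control mean plus 5 SD in both duplicates, and also a hit in the primary screen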;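 on activation: plate controls were assay buffer for no effect and maximal serotonin response for full effect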). As to conditions: Fluo-4 calcium flux, at 10 µM; stronger effect = higher value.
Test [13] is described as follows: serotonin-gated TRPC4 signal block – cell-based, second counter screen, HEK293 TRPC4/5HT1a, Fluo-4, counter-screen for TRPC4 inhibitor project, confirmation (AID 434978;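 active means primary screen active whose calcium signal fell more than 3 SD beyond the full-serotonin control mean in both duplicate plates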;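 further: serotonin given first at submaximal then at maximal dose after compound preincubation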). As to conditions: Fluo-4 calcium flux, at 10 µM, serotonin added to trigger calcium flux; stronger effect = higher value.
Test [14] concerns TRPC4 (mouse), co-expressed with 5HT1a in HEK293. The test can be described thus: enhancement of serotonin-evoked TRPC4 response – cell-based, second counter screen, HEK293 TRPC4/5HT1a, Fluo-4, counter-screen for TRPC4 potentiator project, confirmation (AID 434979;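 active means signal rise over 3 SD above mean of control wells given weak agonist, in both repeats and first screen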). As to conditions: Fluo-4 calcium flux, at 10 µM, serotonin added at its EC20 dose; stronger effect = higher value.
A short description of test [15]: nonspecific calcium rise without TRPC4 – cell-based, HEK293 mu-opioid receptor line, counter-screen for TRPC4 activator project, confirmation (AID 449723;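 active means hit in primary screen, with calcium signal over 5 SD above buffer well mean in both duplicates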;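 further: counter screen cells carry the mu-opioid receptor alone and lack TRPC4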). As to conditions: HEK293 mu-opioid cells, Fluo-4 calcium fluorescence, at 10 µM; stronger effect = higher value.
A short description of test [16]: nonspecific potentiation of DAMGO calcium response – cell-based, HEK293 mu-opioid receptor line, counter-screen for TRPC4 allosteric potentiator project, confirmation (AID 449724;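 active means calcium signal rise more than 3 SD above the low-dose agonist control mean, in both duplicate plates and the primary screen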;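 further: HEK293 cells carrying mu-opioid receptor only with no TRPC4 channel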). As to conditions: HEK293 mu-opioid receptor cells, Fluo-4 calcium flux, at 10 µM, compound added before EC20 DAMGO stimulus; stronger effect = higher value.

Each structure is given as a SMILES string. For part of these data: Potency and affinity values are given separately. Active and inactive are the calls of the source.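 How the source made its calls, unless noted: active means primary screen active and over 50% activation in each of two duplicate runs; inactive means the rest.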

Sequence of Short transient receptor potential channel 6 (Mus musculus) (Q61143 whole entry, looked up): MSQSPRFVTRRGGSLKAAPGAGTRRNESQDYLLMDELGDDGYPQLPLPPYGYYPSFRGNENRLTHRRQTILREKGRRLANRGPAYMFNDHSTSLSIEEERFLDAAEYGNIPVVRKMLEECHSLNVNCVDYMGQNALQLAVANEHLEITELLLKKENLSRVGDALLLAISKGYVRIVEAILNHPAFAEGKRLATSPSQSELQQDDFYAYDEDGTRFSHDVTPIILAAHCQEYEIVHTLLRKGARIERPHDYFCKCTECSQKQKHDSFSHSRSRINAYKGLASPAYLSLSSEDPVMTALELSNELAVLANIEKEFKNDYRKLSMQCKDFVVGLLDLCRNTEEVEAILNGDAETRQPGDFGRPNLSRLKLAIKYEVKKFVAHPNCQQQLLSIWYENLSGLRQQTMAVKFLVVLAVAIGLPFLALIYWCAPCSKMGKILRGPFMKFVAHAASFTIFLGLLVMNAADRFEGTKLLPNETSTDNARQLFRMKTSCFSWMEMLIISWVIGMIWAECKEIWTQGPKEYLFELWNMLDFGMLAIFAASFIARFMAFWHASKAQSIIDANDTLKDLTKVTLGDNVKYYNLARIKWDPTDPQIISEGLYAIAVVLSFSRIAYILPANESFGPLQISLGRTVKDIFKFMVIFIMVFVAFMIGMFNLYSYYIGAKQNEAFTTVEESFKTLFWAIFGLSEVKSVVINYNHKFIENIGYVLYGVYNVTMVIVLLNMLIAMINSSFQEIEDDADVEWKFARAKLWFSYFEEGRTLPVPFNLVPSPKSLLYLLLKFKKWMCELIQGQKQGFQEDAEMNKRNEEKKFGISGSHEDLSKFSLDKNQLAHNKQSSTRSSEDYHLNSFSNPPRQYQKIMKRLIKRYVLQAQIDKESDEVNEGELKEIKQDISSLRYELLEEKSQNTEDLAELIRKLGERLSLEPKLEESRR
Sequence of Short transient receptor potential channel 4 (Mus musculus) (Q9QUQ5 whole entry, looked up): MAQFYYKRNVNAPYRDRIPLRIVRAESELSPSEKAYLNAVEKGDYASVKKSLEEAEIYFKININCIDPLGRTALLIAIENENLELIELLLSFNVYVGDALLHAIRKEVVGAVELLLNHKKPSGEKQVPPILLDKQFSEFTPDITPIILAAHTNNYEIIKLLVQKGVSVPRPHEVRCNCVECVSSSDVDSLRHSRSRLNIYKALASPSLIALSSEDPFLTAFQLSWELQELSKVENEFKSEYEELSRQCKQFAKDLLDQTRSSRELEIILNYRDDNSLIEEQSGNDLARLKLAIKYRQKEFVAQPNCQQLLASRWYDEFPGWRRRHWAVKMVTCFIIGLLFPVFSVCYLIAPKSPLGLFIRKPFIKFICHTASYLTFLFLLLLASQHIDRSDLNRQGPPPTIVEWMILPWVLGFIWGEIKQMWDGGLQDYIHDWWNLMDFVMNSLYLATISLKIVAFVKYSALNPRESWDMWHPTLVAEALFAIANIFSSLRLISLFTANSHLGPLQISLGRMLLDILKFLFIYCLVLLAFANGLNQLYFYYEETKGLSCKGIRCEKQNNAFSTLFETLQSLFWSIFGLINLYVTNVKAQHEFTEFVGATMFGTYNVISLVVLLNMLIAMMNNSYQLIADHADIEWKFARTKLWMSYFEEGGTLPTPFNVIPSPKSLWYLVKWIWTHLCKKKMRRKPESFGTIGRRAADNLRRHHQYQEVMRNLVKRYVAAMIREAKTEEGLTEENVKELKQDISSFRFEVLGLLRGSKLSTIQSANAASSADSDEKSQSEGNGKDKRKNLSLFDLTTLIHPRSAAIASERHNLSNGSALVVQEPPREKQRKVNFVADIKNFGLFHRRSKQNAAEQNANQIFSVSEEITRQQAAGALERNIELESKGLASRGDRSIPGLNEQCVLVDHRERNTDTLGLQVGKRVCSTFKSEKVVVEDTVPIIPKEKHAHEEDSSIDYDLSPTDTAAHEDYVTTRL

Turning to `Clc1ccc(OCCNCCc2ccccc2)cc1`, the result in [1], in test [2], in test [3], in [4], in [5] and in test [6] was inactive. Moreover, the result in test [7], in test [8], in [9], in [11], in test [13] and in test [14] was inactive. The result in test [15] and in test [16] was inactive. The activation was 53% (active) in test [10] and 24.4% (active) in [12].
As to `CCOc1ccc2ncc(C(=O)c3ccc(OC)cc3)c(N3CCN(CC)CC3)c2c1`, the activation in [1] is 196% (active). In addition, the outcome in [2], in test [3], in test [4], in test [5], in [6] and in test [7] was inactive. Moreover, the outcome in test [8], in test [9], in test [10], in test [11], in test [12] and in test [13] was inactive. Moreover, the result in test [14], in test [15] and in [16] was inactive.
For the compound `CCCN(CCC)CCCNc1ccc2nnc(-c3ccc(F)cc3)n2n1`, the activation in test [1] was 92% (active); in [12], 41.2% (active). In addition, the outcome in test [2], in test [3], in test [4], in test [5], in [6] and in test [7] was inactive. Also, the outcome in [8], in [9], in [10], in [11], in [13] and in [14] was inactive. Also, the outcome in [15] and in test [16] was inactive.
Regarding `CCN(CC)CCSc1nc2ccc(OC)cc2[nH]1`, the values for the activation in test [1], in test [2] and in test [12] were 90% (active), 60% (active) and 31.6% (active), respectively. The result in test [3], in [4], in [5], in test [6], in test [7] and in test [8] was inactive. Further, the call in test [9], in test [10], in test [11], in test [13], in test [14] and in test [15] was inactive. In [16], the result was inactive.
Take `CN(C)c1ccc(NC(=S)N2CCN(c3ncc(C(F)(F)F)cc3Cl)CC2)cc1`: the activation in [1] was 112% (active); in [10] it was 27.5% (active); in [12] it was 54.3% (active). For the same compound, the result in test [2], in [3], in test [4], in test [5], in test [6] and in test [7] was inactive. For the same compound, the outcome in test [8], in test [9], in test [11], in [13], in test [14] and in test [15] was inactive. Further, the result in test [16] was inactive.
Consider `CCN(CCCNS(=O)(=O)c1cc(-c2cc(C)no2)ccc1C)Cc1ccccc1`, for which the activation was 171% (active) in test [1], 96% (active) in test [2], 40.5% (active) in test [10] and 68.6% (active) in [12]. The result in test [3], in test [4], in test [5], in test [6], in [7] and in test [8] was inactive. Also, the compound was called inactive in test [9], in test [11], in test [13], in test [14], in test [15] and in test [16].
`COc1cc(OC)cc(C(=O)NCCCN2CCN(CCCNC(=O)c3cc(OC)cc(OC)c3)CC2)c1`: the activation in test [1] was 121% (active); in test [2] it was 94% (active); in [10], 31.5% (active); in test [12] it was 30.4% (active). Further, the outcome in test [3], in test [4], in [5], in [6], in test [7] and in test [8] was inactive. The compound was classed as inactive in test [9], in test [11], in test [13], in test [14], in [15] and in test [16].
With `O=C(Cn1c(-c2ccccc2)c[n+]2ccsc12)c1ccc(Br)cc1`, the result in test [1], in test [3], in test [4], in test [5], in test [6] and in test [7] was inactive. Further, the outcome in test [8], in test [9], in test [10], in test [11], in test [12] and in test [13] was inactive. The result in [14], in test [15] and in [16] was inactive. Besides, in test [2], the activation was 77% (active).
Consider `CN(C)CCCN(C(=O)c1ccc(S(=O)(=O)N2CCOCC2)cc1)c1nc2ccc(F)cc2s1`, for which the activation in [1] was 104% (active). The result in test [2], in test [3], in test [4], in test [5], in [6] and in [7] was inactive. Also, the result in test [8], in test [9], in test [10], in test [11], in [12] and in test [13] was inactive. Also, the outcome in test [14], in [15] and in test [16] was inactive.
In the case of `OC(CNC1CCCc2ccccc21)COc1ccc2ccccc2c1` (stereo not given), the values for the activation in [1], in test [10] and in test [12] were 158% (active), 55% (active) and 30.1% (active), respectively. The result in test [2], in [3], in test [4], in test [5], in test [6] and in test [7] was inactive. Further, the outcome in test [8], in test [9], in test [11], in test [13], in test [14] and in [15] was inactive. Moreover, the result in test [16] was inactive.
Regarding `O=C(COc1ccc(Br)cc1CNC1CCCC1)Nc1ccccc1`, the values for the activation in [1] and in [10] were 175% (active) and 29.5% (active), respectively. In addition, the outcome in [2], in test [3], in [4], in [5], in test [6] and in test [7] was inactive. The outcome in test [8], in [9], in [11], in test [12], in [13] and in test [14] was inactive. Moreover, the result in test [15] and in test [16] was inactive.
Consider `Cc1cc(C)cc(C(=O)N(CCc2ccccc2)C2=CC3CCC(C2)N3C)c1` (stereo not given), for which the activation in test [1] is 86% (active); in [2], 57% (active); in test [10], 67% (active). Further, the outcome in [3], in [4], in test [5], in test [6], in test [7] and in test [8] was inactive. In addition, the compound was classed as inactive in test [9], in test [11], in [12], in test [13], in [14] and in test [15]. For the same compound, the result in [16] was inactive.
Consider `Fc1ccc(C(c2nnnn2Cc2cccs2)N2CCN(C3CCCCC3)CC2)cc1` (stereo not given), for which the activation in test [1] is 251% (active); in test [2], 67% (active); in [10] it was 60.5% (active); in test [12], 22.7% (active). For the same compound, the outcome in test [3], in [4], in test [5], in test [6], in [7] and in test [8] was inactive. The call in test [9], in [11], in test [13], in [14], in test [15] and in test [16] was inactive.
`Cc1cc(C)c(CN2CCN(Cc3ccc(C)o3)C(CCO)C2)c(-n2cccn2)c1` (stereo not given): the activation in [1] is 75% (active); in [10], 73% (active). Besides, the outcome in test [2], in [3], in [4], in test [5], in test [6] and in test [7] was inactive. Moreover, the result in test [8], in test [9], in test [11], in test [12], in test [13] and in [14] was inactive. The result in [15] and in [16] was inactive.
For `O=C(NCCc1ccccn1)C(F)(F)C(F)(F)C(F)(F)C(F)(F)C(F)(F)C(F)F`, the activation in test [1] is 178% (active); in [12], 46% (active). Besides, the result in test [2], in test [3], in test [4], in [5], in [6] and in [7] was inactive. The outcome in [8], in test [9], in test [10], in test [11], in [13] and in [14] was inactive. Besides, the result in test [15] and in test [16] was inactive.
